Consider 30 compounds from PubChem BioAssay (Tox21).

Test [1] is described as follows: A CellTox Green Cytotoxicity Assay to monitor cytotoxicity in HEK293 cells - 40 hour (AID 1224871). Note: nearly all actives have a fitted effect of over 45% in size. Note: potency is the fitted concentration of half-maximal effect. In outline: (§1)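 Cells (HEK293, 600/well) and dye reagent are dispensed together. After 5 h at 37 C, 23 nL compound is pinned in. Plates stay at 37 C for 40 h with fluorescence read at 0h, 8h, 16h, 24h, 32h and 40h.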
Test [2] in a line: qHTS RealTime-Glo MT Cell Viability Assay in HepG2 cells - 8 hour (AID 1224873). Note: nearly all actives have a fitted effect of over 55% in size. The essentials: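 Real-time viability: cells seeded at 600 per well together with NanoLuc and cell-permeant prosubstrate, compounds added after 5 h incubation. Luminescence tracked at 0, 8, 16, 24, 32 and 40 h of exposure.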
The nature of test [3]: A CellTox Green Cytotoxicity Assay to monitor cytotoxicity in HEK293 cells - 24 hour (AID 1224875). Note: nearly all actives have a fitted effect of over 45% in size. Note: potency is the fitted concentration of half-maximal effect. The essentials: as §1
Test [4] is described as follows: qHTS RealTime-Glo MT Cell Viability Assay in HepG2 cells - 32 hour (AID 1224877). Note: nearly all actives have a fitted effect of over 55% in size. In outline: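 HepG2 cells (600/well) were dispensed with RealTime-Glo reagents, incubated 5 h at 37 °C, then treated with compounds in DMSO for up to 40 h. Nonlytic NanoLuc luminescence reflecting viable cells was read at each stated time point.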
Test [5] can be described thus: A CellTox Green Cytotoxicity Assay to monitor cytotoxicity in HepG2 cells - 24 hour (AID 1224878). Note: nearly all actives have a fitted effect of over 45% in size. Note: potency is the fitted concentration of half-maximal effect. In outline: (§2)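 Cells and non-lytic dye reagent are dispensed together (600 HepG2 cells/well) and incubated 5 h before DMSO compound transfer. Kinetic fluorescence is then recorded in the same wells during 40 h at 37 C.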
A short description of test [6]: A CellTox Green Cytotoxicity Assay to monitor cytotoxicity in HepG2 cells - 40 hour (AID 1224879). Note: nearly all actives have a fitted effect of over 40% in size. Note: potency is the fitted concentration of half-maximal effect. The essentials:
as §2

Test [7] is described as follows: qHTS RealTime-Glo MT Cell Viability Assay in HEK293 cells - 0 hour (AID 1224880). Note: nearly all actives have a fitted effect of over 45% in size. Note: potency is the fitted concentration of half-maximal effect. The essentials: (§3)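 Real-time viability in HEK293: signal arises when living cells convert a prosubstrate for NanoLuc in the medium, so luminescence tracks viable cell number. Compound (23 nL, DMSO) added 5 h post-seeding; kinetic reads at 0–40 h, 37 C.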
Test [8] can be described thus: A CellTox Green Cytotoxicity Assay to monitor cytotoxicity in HepG2 cells - 16 hour (AID 1224876). Note: nearly all actives have a fitted effect of over 45% in size. Note: potency is the fitted concentration of half-maximal effect. In outline:
as §2

Test [9] is described as follows: qHTS RealTime-Glo MT Cell Viability Assay in HEK293 cells - 16 hour (AID 1224872). Note: nearly all actives have a fitted effect of over 50% in size. Note: potency is the fitted concentration of half-maximal effect. In outline:
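HEK293 cells seeded with NanoLuc/prosubstrate reagent, rested 5 h at 37 C, then dosed and kept at 37 C up to 40 h. Nonlytic real-time luminescence from viable cells read at 0, 8, 16, 24, 32 and 40 h.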

Test [10] in a line: qHTS RealTime-Glo MT Cell Viability Assay in HEK293 cells - 40 hour (AID 1224874). Note: nearly all actives have a fitted effect of over 50% in size. Note: potency is the fitted concentration of half-maximal effect. Particulars: RealTime-Glo luminescence; max response: active compounds read low. In outline:
as §3
A general note: qHTS replaces the single test concentration by a dilution series.

Records with an inconclusive call do not appear. Unmarked numbers belong to inactive results. Activity calls are given as the source filed them. Calls come from the whole dose curve; as a rule, active = well fitted curve in the direction sought with a large enough effect in the repeat runs; inconclusive = weak or mixed curves; inactive = no such curve, though single readings can be large; an effect the other way counts as inactive or inconclusive.
% is set by controls: 0 for no effect and ±100 for the full control effect.

With `O=C(OCCCCCCOC(=O)c1ccccc1)c1ccccc1`, the Potency entry in test [1], in [2], in [3], in [4], in [5] and in test [6] was “inactive” in each case. Further, in [7], the Potency result is “inactive”.
Consider `COc1cc2nc(Cl)nc(N)c2cc1OC`, for which the Potency entry in [1], in test [2], in test [8], in [4], in test [6] and in test [7] was “inactive” throughout.
With `CC(C)(COC(=O)c1ccccc1)COC(=O)c1ccccc1`, the Potency result in test [1], in test [2], in test [3], in test [8], in test [4] and in test [5] was “inactive” in each case. Besides, the Potency result in test [6] and in test [7] was “inactive” each time.
Regarding `OC(CN1CCC(Cc2ccc(F)cc2)CC1)c1ccc(Cl)cc1` (stereo not drawn), the Potency in test [1] is 21.3 µM (active); in [9] it was 9.52 µM (active); in test [10] it was 9.52 µM (active); in [5], 21.3 µM (active); in test [6], 23.9 µM (active).
For the compound `CCc1c(C(=O)NN2CCCCC2)nn(-c2ccc(Cl)cc2Cl)c1-c1ccc(Br)cc1`, the Potency entry in test [1], in [9], in test [3], in test [8], in test [5] and in test [6] was “inactive” each time. Also, the Potency entry in [7] is “inactive”.
As for `CO[C@@H]1[C@H](OC(=O)/C=C/C=C/C=C/C=C/C(=O)O)CC[C@]2(CO2)[C@H]1[C@@]1(C)O[C@@H]1CC=C(C)C`, the Potency entry in [1], in test [2], in test [3], in [4], in [5] and in test [6] was “inactive” in each case. In test [7], the Potency result is “inactive”.
Regarding `N=c1ccn2c(n1)O[C@H]1[C@H](O)[C@@H](CO)O[C@H]12`, the Potency result in test [1], in [2], in test [3], in test [4] and in [7] was “inactive” in each case. For the same compound, the max response in test [10] is 22.1%.
For `CCN(CC)c1ccc2c(-c3ccccc3C(=O)O)c3ccc(=[N+](CC)CC)cc-3oc2c1`, the Potency in [1] is 24.5 µM (active); in test [9], 34.7 µM (active); in [3], 24.5 µM (active); in test [8], 24.5 µM (active); in test [5], 21.9 µM (active); in test [6] it was 24.5 µM (active). Also, the Potency result in [7] is “inactive”.
On to `CC(C)(O)c1ccc(CNC(=O)c2cccnc2Oc2ccc(F)cc2)cc1`, for which the Potency entry in test [1], in test [2], in test [3], in test [8], in [4] and in test [5] was “inactive” in each case. Further, the Potency result in test [6] and in [7] was “inactive” each time.
Consider `O=C(O)c1ccc(S(=O)(=O)O)cc1C(=O)O`, for which the Potency entry in [1], in test [2], in test [8], in [4], in [5] and in test [6] was “inactive” in each case. Further, in test [7], the Potency entry was “inactive”.
As for `CCCCNc1ccc(C(=O)OCCOCCOCCOCCOCCOCCOCCOCCOCCOC)cc1`, the Potency entry in test [1], in test [2], in test [8], in [4], in [6] and in test [7] was “inactive” in each case.
In the case of `CCOc1ccc(N)c([N+](=O)[O-])c1`, the Potency result in [1], in [2], in test [3], in test [8], in test [4] and in test [5] was “inactive” in each case. For the same compound, the Potency result in test [6] and in test [7] was “inactive” in each case.
On to `CCCCC(CC)CN1C(=O)C2C3C=CC(C3)C2C1=O` (stereo not drawn), for which the Potency in [1] is 30.9 µM (active). The Potency result in [2], in test [4], in test [6] and in [7] was “inactive” in each case.
For `COc1cc2nc(N(C)CCCNC(=O)C3CCCO3)nc(N)c2cc1OC` (stereo not drawn), the Potency entry in test [1], in [2], in [3], in test [8], in test [4] and in test [5] was “inactive” in each case. Moreover, the Potency entry in [6] and in test [7] was “inactive” each time.
`O=C(c1ccc(F)cc1)C1CCN(CCn2c(=S)[nH]c3ccccc3c2=O)CC1`: the Potency result in test [1], in [8], in [4] and in test [5] was “inactive” in each case. Also, the Potency in [9] was 3.38 µM (active).
Take `CCCCCCCCCCCCN1CCCCCC1=O`: the Potency result in test [1], in test [2], in [3], in test [4] and in test [7] was “inactive” each time.
Turning to `CCCCc1nc2cccnc2n1Cc1ccc(-c2ccccc2-c2nnn[nH]2)cc1`, the Potency result in test [1], in test [2], in test [3], in [8], in test [4] and in test [5] was “inactive” throughout. The Potency in test [7] was 21.9 µM (active).
On to `Cn1c(=O)cc(Oc2ccc(F)cc2F)c2cnc(NCC(C)(C)O)nc21`, for which the Potency result in test [1], in test [2], in [3], in test [4], in test [6] and in [7] was “inactive” in each case.
`COc1cc(C(=O)OCCCN2CCCN(CCCOC(=O)c3cc(OC)c(OC)c(OC)c3)CC2)cc(OC)c1OC`: the Potency is 5.35 µM (active) in test [9], 9.52 µM (active) in test [10] and 23.9 µM (active) in [6]. Besides, the Potency result in [2], in test [8], in test [4] and in test [7] was “inactive” in each case.
For `CCN(CC)CCOC(=O)C(Cc1cccc2ccccc12)CC1CCCO1` (stereo not drawn), the Potency entry in [9], in [2], in [3], in test [4], in [5] and in test [6] was “inactive” each time.
As to `O[C@@H](COc1cccc2ncccc12)CN1CCN(C2c3ccccc3[C@@H]3[C@H](c4ccccc42)C3(F)F)CC1` (stereo partly drawn), the Potency result in [1], in [3], in test [8], in [5] and in test [7] was “inactive” throughout.
Turning to `C#C[C@]1(O)CC[C@H]2[C@@H]3CCc4cc(OC5CCCC5)ccc4[C@H]3CC[C@@]21C`, in test [10], the Potency was 23.9 µM (active). For the same compound, the Potency entry in [3] and in [7] was “inactive” in each case.
Turning to `CNCCCN1c2ccccc2CCc2ccccc21`, the Potency result in test [2], in test [3] and in test [7] was “inactive” each time. For the same compound, the Potency in test [5] and in [6] was 26.8 µM (active) throughout.
As to `Cc1cccc(C)c1OCC(=O)N[C@@H](Cc1ccccc1)[C@@H](O)C[C@H](Cc1ccccc1)NC(=O)[C@H](C(C)C)N1CCCNC1=O`, the Potency in test [9] and in [10] was 23.9 µM (active) each time. For the same compound, the Potency result in test [2], in test [8], in test [4], in test [5], in [6] and in test [7] was “inactive” throughout.
On to `CCCCCCCCCCCCCCCCCCOS(=O)(=O)O`, for which the Potency result in test [9], in [2], in test [4] and in test [7] was “inactive” throughout.
In the case of `C[C@H](CCC(=O)O)[C@H]1CC[C@H]2[C@@H]3CC[C@@H]4C[C@H](O)CC[C@]4(C)[C@H]3C[C@H](O)[C@]12C`, the Potency entry in test [9], in [2], in test [4], in test [5] and in [7] was “inactive” throughout. In test [10], the max response is -23.1%.
Turning to `CN(C)c1ccc(C(c2ccccc2)c2ccc(N(C)C)cc2)cc1`, the Potency result in [8], in test [4], in [5], in test [6] and in test [7] was “inactive” in each case.
With `Nc1ccc(N)c2c1C(=O)c1ccccc1C2=O`, the Potency entry in test [1], in test [3], in test [8], in test [6] and in test [7] was “inactive” in each case.
On to `CN1CCC(=C2c3ccccc3Sc3ccccc32)CC1`, for which the Potency entry in test [9], in test [2] and in test [3] was “inactive” in each case. The Potency in [5] was 23.9 µM (active).
Regarding `Clc1ccc(Cn2c(CN3CCCC3)nc3ccccc32)cc1`, the Potency entry in [2], in test [3], in test [8], in test [4], in [5] and in test [6] was “inactive” throughout. The Potency result in test [7] is “inactive”.
